Rows were chosen to be rich in hits. Some 6.9% of all compounds tested hit in one or more screens of this group.
Giardia kill = Small Molecules that selectively kill Giardia lamblia: qHTS; 340,000 compounds, 0.15% hits; Giardia lamblia trophozoite viability; activity change, % at 7.66 µM, hits read low; in the data active = activity change below about -80%; inconclusive = between about -30% and that limit;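 note: parasites exposed to compound for two days anaerobically before the ATP read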
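Compounds were tested on trophozoites seeded at 100 cells/well and held 48 hrs at 37 deg C anaerobically. An ATP-based luminescent kit measured the remaining live cells.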
MCF10A rerep = A quantitative high throughput screen for small molecules that induce DNA re-replication in MCF 10a normal breast cells | AID 624296, 2012 | 350,000 compounds, 2.9% hits | MCF 10A DNA re-replication, Hoechst nuclear intensity, 48 h | Potency, µM (top dose mostly 46.1 µM), hits mostly activators; note: nearly all actives have a fitted effect of over 50% in size
Vif-A3G inh = qHTS for Inhibitors of Vif-A3G Interactions: qHTS | HeLa A3G-eYFP + Vif (tagged APOBEC3G with the HIV-1 protein that degrades it), YFP fluorescence, overnight | Potency, µM (titrated, usually from 46.1 µM), actives largely listed as inhibitors | 410,000 compounds, 0.076% hits; note: nearly all actives have a fitted effect of over 60% in size
Target sequence (Q9HC16 whole entry, looked up): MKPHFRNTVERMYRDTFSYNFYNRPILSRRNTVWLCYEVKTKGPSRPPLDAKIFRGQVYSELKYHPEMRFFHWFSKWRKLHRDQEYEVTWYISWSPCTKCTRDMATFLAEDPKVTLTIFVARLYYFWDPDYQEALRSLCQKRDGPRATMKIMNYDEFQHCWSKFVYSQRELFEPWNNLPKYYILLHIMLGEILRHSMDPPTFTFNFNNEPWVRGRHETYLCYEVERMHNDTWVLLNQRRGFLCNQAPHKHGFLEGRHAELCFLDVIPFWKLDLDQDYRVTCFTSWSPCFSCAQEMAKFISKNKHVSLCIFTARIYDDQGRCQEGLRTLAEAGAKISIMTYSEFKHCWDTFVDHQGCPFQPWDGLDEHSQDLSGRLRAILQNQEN
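HeLa cells stably expressing Vif and C-terminally eYFP-tagged A3G, seeded overnight at 37 deg C, then exposed to compound by pintool overnight at 37 deg C. Rise in yellow fluorescence (Ex 488/Em 500-530, Acumen) marks blocked Vif-driven A3G degradation.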
IL1B secr inh = qHTS for Inhibitors of Inflammasome Signaling: IL-1-beta AlphaLISA Primary Screen; THP-1 LPS/ATP IL-1B secretion, AlphaLISA, 16 h; active compounds read low; activity change, % at 57.5 µM; 360,000 compounds, 4.7% hits; in the data active = activity change below about -50%; inconclusive = mostly about -30% to -49%
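THP-1 cells pretreated 1 hr with compounds (up to 57.5 uM final), then stimulated with LPS (250 ng/mL final) plus ATP (1.25 mM final); secreted IL-1B measured by AlphaLISA after 16 hr, decreased signal indicating inhibition.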
Vif-A3F inh = qHTS for Inhibitors of Vif-A3F Interactions: qHTS | AID 602313, 2012 | 390,000 compounds, 0.2% hits | HeLa A3F-eYFP + Vif (tagged APOBEC3F with the HIV-1 protein that degrades it), YFP fluorescence increase | Potency, µM (top dose mostly 46.1 µM); note: nearly all actives have a fitted effect of over 65% in size
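HeLa cells stably expressing Vif plus C-terminally eYFP-tagged A3F were seeded, incubated overnight at 37 deg C, dosed with compound, incubated overnight again at 37 deg C. Yellow fluorescence (Ex 488/Em 500-530) reported blocked Vif-mediated A3F-eYFP degradation.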
SW480 rereplic = A quantitative high throughput screen for small molecules that induce DNA re-replication in SW480 colon adenocarcinoma cells; SW480 DNA re-replication, Hoechst DNA content imaging, 48 h; Potency, µM (highest dose often 46.1 µM), most hits filed as activators; 340,000 compounds, 1.8% hits; AID 624297, 2012; note: nearly all actives have a fitted effect of over 55% in size
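250 cells/well; 23 nL cpd via pin tool; 48 hr, 37 C, 5% CO2; Hoechst 40 min; imager read of total nuclear intensity, ex 405/em 500-530 nm.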
Hits are given with their value; [ ] = remark or other dose. Unless noted, calls come from the whole dose curve; as a rule, active = well fitted curve in the direction sought with a large enough effect; inconclusive = small, poorly fitted or top-dose-only effect, or another doubt; inactive = no such curve, though single readings can be large; an effect the other way counts as inactive or inconclusive.

COc1ccc(-c2cc(-c3cccs3)nc(OC)c2C#N)cc1OC was read as Giardia kill inactive, MCF10A rerep 6.5µM, Vif-A3G inh inconclusive, IL1B secr inh inactive, Vif-A3F inh inactive and SW480 rereplic inconclusive.
For CC(C)(C)c1ccc(OCCCNC2CCCC2)cc1 the results were Giardia kill inactive, MCF10A rerep 16.4µM, Vif-A3G inh inactive, IL1B secr inh -66.6, Vif-A3F inh inactive and SW480 rereplic inconclusive.
Screening O=C(C1CC1)N1CCc2cc(S(=O)(=O)N3CCOCC3)ccc21 returned Giardia kill inactive, MCF10A rerep inactive, Vif-A3G inh inactive, IL1B secr inh inactive, Vif-A3F inh inactive and SW480 rereplic inactive.
Screening CN1CCc2nc3ccccc3c(C(=O)OCC(=O)N(CCC#N)c3ccccc3)c2C1 returned Giardia kill inactive, MCF10A rerep inactive, Vif-A3G inh inactive, IL1B secr inh inactive, Vif-A3F inh inactive and SW480 rereplic inactive.
`CC1CCCC(NC(=O)CNC(=S)N(Cc2ccccc2)Cc2cccs2)C1C` (stereo not given) gave Giardia kill inactive, MCF10A rerep 13µM, Vif-A3G inh inactive, IL1B secr inh inactive, Vif-A3F inh inactive and SW480 rereplic inconclusive.
Screening Cc1ccc(NC(=O)c2oc3ccccc3c2NC(=O)C2CCCCC2)cc1 returned Vif-A3G inh inactive and Vif-A3F inh inactive.
Cc1ccc(N(C)S(=O)(=O)c2cc(-c3cnc(C4CC4)o3)ccc2C)cc1 was read as Giardia kill inactive, MCF10A rerep 23.1µM, Vif-A3G inh inactive, IL1B secr inh inactive, Vif-A3F inh inactive and SW480 rereplic inactive.
Screening CCCNC(=O)c1ccc(COc2ccc(C(C)(C)C)cc2)o1 returned Giardia kill inactive, MCF10A rerep inconclusive, Vif-A3G inh inactive, IL1B secr inh -68.8, Vif-A3F inh inactive and SW480 rereplic inactive.
For CN1C(=O)C(CC(=O)Nc2ccc(Cl)cc2)N(Cc2ccco2)C1=S (stereo not given) the results were Giardia kill inactive, MCF10A rerep 20.6µM, Vif-A3G inh inactive, IL1B secr inh inactive, Vif-A3F inh inactive and SW480 rereplic inactive.
Screening Cc1nc(NC(=O)/C=C/c2ccccc2)sc1C(=O)Nc1ccc(Cl)cc1 returned Giardia kill inactive, MCF10A rerep 16.4µM, Vif-A3G inh inconclusive, IL1B secr inh inactive, Vif-A3F inh inactive and SW480 rereplic inconclusive.
`COc1cc(NS(=O)(=O)c2ccc(C(=O)O)cc2)c2nc(C)ccc2c1` gave Giardia kill inactive and Vif-A3G inh inactive.
`COc1cccc(C(=O)N2c3cc(C)ccc3OCC2C(C)(C)C)c1` (stereo not given) gave Giardia kill inactive, MCF10A rerep inactive, Vif-A3G inh inactive, IL1B secr inh inactive, Vif-A3F inh inactive and SW480 rereplic inactive.
For Cc1cc(C)cc(NC(=O)Cn2cc(C(=O)C3CCCCC3)c3ccccc32)c1 the results were Vif-A3G inh inconclusive and Vif-A3F inh 7.1µM.
Screening O=C1NC[C@H](CCCCN2C[C@H](Cc3ccccc3)N(CC3CCCCC3)C(=O)C2=O)N(CCc2ccccc2)C1=O returned IL1B secr inh -51.
For Cc1ccc(NC(=O)c2ccco2)c(NC(=O)c2ccccc2)c1 the results were Giardia kill inactive, MCF10A rerep inactive, Vif-A3G inh inactive, IL1B secr inh inactive, Vif-A3F inh inactive and SW480 rereplic inactive.
Screening NC(N)=Nc1ccc(C=C2C=Cc3ccccc32)cc1 returned Giardia kill inactive, MCF10A rerep inconclusive, Vif-A3G inh inactive, IL1B secr inh -68, Vif-A3F inh inactive and SW480 rereplic inconclusive.
Screening COc1cnc(-c2ccccn2)nc1Sc1ccc(C)cc1 returned Giardia kill inactive, MCF10A rerep inactive, Vif-A3G inh inactive, IL1B secr inh inactive, Vif-A3F inh inactive and SW480 rereplic inconclusive.

Screening data as filed in PubChem BioAssay.
